# Most compounds without a hit are left out; they make up all but 4.6% or so of the library.
# hgDAF12 agonist: activates the H. glycines DAF-12 receptor ligand-binding domain. HEK293 GAL4-hgDAF12 UAS-luciferase reporter, agonist luminescence; normalized to butyrate control. activation, % at 6.8 µM. 370,000 compounds, 1.8% hits. AID 687014;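 active means activation above a cutoff set at the mean of all screened compounds plus 3 SD, cut at about 10% in these data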;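 further: 0% = DMSO wells and 100% = sodium butyrate wells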
# DAX1 inh-1: inhibitors of human orphan nuclear receptor DAX1 (NR0B1); 340,000 compounds, 0.99% hits; HEK293 Gal4-DAX1 luciferase reporter, luminescence; AID 504766; P51843; inhibition, % at 6.75 µM;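 active means inhibition above the mean over all tested compounds plus 3 SD, cut at about 4.2% in these data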;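 further: 0% = DAX1-transfected cells with DMSO and 100% = empty-vector control cells with DMSO; inhibition shows as a rise in luminescence from relieved DAX1 repression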
# Target sequence (P51843 207-470 limits assumed): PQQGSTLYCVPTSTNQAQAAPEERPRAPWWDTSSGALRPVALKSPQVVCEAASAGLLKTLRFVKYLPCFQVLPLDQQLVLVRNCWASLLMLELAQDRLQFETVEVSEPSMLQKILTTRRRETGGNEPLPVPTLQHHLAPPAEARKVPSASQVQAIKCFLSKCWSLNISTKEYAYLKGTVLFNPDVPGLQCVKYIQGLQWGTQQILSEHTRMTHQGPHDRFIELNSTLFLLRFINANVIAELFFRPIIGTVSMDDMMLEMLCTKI
# Wee1 stabilizer: blocks degradation of human Wee1 kinase | P30291 | HeLa Luc-Wee1K328M stability, luciferase luminescence; 100% = proteasome inhibitor MG132 effect | reporter increase, % at 5 µM | 220,000 compounds, 1.2% hits | AID 1321;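 active means activation above the mean of all tested compounds plus 3 SD, set per screening run, cut at about 8.8% in these data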;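 further: cells exposed to compound for 20 h before luminescence read; 0% = DMSO alone and 100% = MG132 at 30 µM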
# hcDAF-12 act: activates DAF-12 receptor from parasite H. contortus; HEK293 hcDAF-12 lit1-tk-luc reporter, luminescence; 0% DMSO, 100% Δ7-dafachronic acid; activation, % at 6.8 µM; 370,000 compounds, 1.4% hits; AID 652067;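 active means activation above the mean of all tested compounds plus 3 SD, cut at about 5.5% in these data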;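 further: 100% = response to 3 µM Δ7-dafachronic acid high control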
# ssDAF-12 act: S. stercoralis DAF-12 activation, primary screen; HEK293 ssDAF-12/GRIP1 lit1-tk-luc reporter, luminescence; % of 3 µM dafachronic acid response; activation, % at 6.8 µM; 370,000 compounds, 1% hits;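 active means activation above the mean over all tested compounds plus 3 SD, cut at about 0.9% in these data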;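 further: 0% = DMSO-only wells and 100% = 3 µM delta7-dafachronic acid wells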
# DAX1 inh-2: blocks DAX1 repression of SF-1 activated StAR promoter | inhibition, % at 6.8 µM | 370,000 compounds, 1.1% hits | HEK293T StAR-luciferase reporter, SF-1/DAX-1 repression relief;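 active means inhibition above the mean over all tested compounds plus 3 SD, cut at about 3.6% in these data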;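 further: 0% = DAX-1 cells with DMSO and 100% = cells lacking DAX-1 with DMSO; higher inhibition means more luminescence from relief of DAX-1 repression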
# Wee1 degr conf: confirmation of human Wee1 degradation inhibitors. shares compounds with Wee1 stabilizer. HeLa Luc-Wee1K328M degradation, luminescence; vehicle 0%, proteasome-blocked wells 100%. activation, % at 5 µM. 1,100 compounds, 4% hits; in the data active means activation above about 8.9%
# The depositor's hits bear a star; x = not tested or not shown.
SMILES,hgDAF12 agonist,DAX1 inh-1,Wee1 stabilizer,hcDAF-12 act,ssDAF-12 act,DAX1 inh-2,Wee1 degr conf
Cc1ccc(/C=N/NC(=O)c2ccncc2)o1,-1,2,13*,0,-2,-1,3
Cc1ccsc1/C=C(\C#N)C(=O)NC1CCS(=O)(=O)C1 (configuration not stated),5,0,12*,0,0,0,3
O=C(NC1CCCCCC1)C1Cc2ccccc2CN1C(=O)c1ccco1 (configuration not stated),2,0,21*,0,-1,0,3
CCOCCn1c(SCc2ccccc2)nc2c1c(=O)[nH]c(=O)n2C,-1,-1,x,-2,-1,0,x
CCOc1ccccc1NC(=S)NCc1ccccc1,-1,-1,x,0,-1,0,x
CCSc1nnc(NC(=O)CSC2=NN3CCCC(=O)N=C3S2)s1,-3,1,17*,-1,-1,0,2
CCCCNCCCOc1cccc(Cl)c1Cl,-2,0,11*,1,-1,0,2
O=C(N/N=C/c1cccnc1)c1ccccc1,5,2,x,0,-1,1,x
COc1ccccc1Cc1c(-c2ccco2)nc2ccc(C)cn12,5,x,x,1,0,1,x
COc1cc(CNC(=O)c2cc3ccccc3oc2=O)cc(OC)c1OC,0,-1,x,-1,-1,1,x
CCSc1nn2c(=O)c3ccccc3nc2s1,10,0,15*,1,0,0,1
Cc1ccc(S(=O)(=O)C2(C(=O)Nc3ccc(Br)cc3)CC2)cc1,-3,-2,14*,-2,-1,-1,2
C=CCn1c(SCC(=O)Nc2cc(C)ccc2OC)nnc1-c1ccco1,0,-2,15*,-2,-1,0,3
CCCCOc1ccc(-c2[nH]ncc2C=O)cc1,13*,5.1*,15*,4,0,1,5
COc1cccc(CC(=O)Nc2nc3ccccc3[nH]2)c1,2,0,12*,0,-2,0,1
O=C(CN(Cc1ccccc1)C(=O)CCC(=O)Nc1ccccn1)NCc1ccco1,0,0,12*,0,0,0,-1
Clc1cccc(Cl)c1-c1nnc2cccc(Cl)n12,1,1,12*,0,-1,-1,-1
COCCNC(=O)C1(C)CCCN(Cc2cc(-c3ccccc3)on2)C1 (configuration not stated),2,x,x,-1,-1,0,x
O=[N+]([O-])c1cc(/C=N/N2CCN(Cc3ccccc3)CC2)ccc1Cl,x,0,15*,x,x,x,4
COc1ccccc1NS(=O)(=O)c1ccc(C(=O)N2CCCCCC2)cc1,-4,-1,x,-1,-1,0,x
Cc1ccn2c(CN3CCOCC3)c(-c3ccccc3)nc2c1,8,1,2,1,-1,3,x
CCOC(=O)c1sc(=NC(=O)c2ccc(C)c(C)c2)n(C)c1C,4,-1,3,0,0,0,x
CCOC(=O)c1ccc(NC(=S)Nc2cccc(N)n2)cc1,3,0,18*,0,-1,2,1
COc1cc(C)ccc1S(=O)(=O)NC(=O)C1(C)CCN1C(=O)COc1ccc(Cl)cc1 (configuration not stated),-2,x,x,2,0,0,x
CCCC(=O)N1CCN(c2ccc(NC(=O)c3cccs3)cc2Cl)CC1,0,2,16*,0,-2,-1,-1
SMILES,hgDAF12 agonist,DAX1 inh-1,Wee1 stabilizer,hcDAF-12 act,ssDAF-12 act,DAX1 inh-2,Wee1 degr conf
O=C(CNCc1ccc(Cl)cc1)Nc1ccc2c(c1)OCCO2,8,-1,0,2,-2,1,x
Cn1cccc1C(=O)N1CCN(S(=O)(=O)c2cccs2)CC1,-2,x,x,1,-1,-1,x
CC(=O)c1ccc(OCc2cc(C(=O)N3CC[C@@H]4CCCC[C@H]4C3)no2)cc1,10,1,x,2,0,1,x
CCSc1nc2c(c(=O)[nH]c(=O)n2C)n1C/C=C(/C)Cl,1,0,-3,1,-1,0,x
COC(=O)CSc1nc2nc(-c3cccs3)cc(C(F)(F)F)c2c(=O)[nH]1,0,0,x,1,-1,0,x
O=C(NCCCN1CCOCC1)c1cc2ccccc2oc1=O,0,1,-1,-1,-1,0,x
C#CCOCCOCCOCCNc1nc(N2CCN(C(=O)[C@H]([C@@H](C)CC)n3cc([C@@H](N)CC(C)C)nn3)CC2)nc(N2CCN(C(=O)[C@H](CCCCN)n3cc([C@@H](N)C(C)CC)nn3)CC2)n1 (some centres not stated),x,0,15*,x,x,x,-1
Cc1nc(SCC(=O)N(C)c2ccccc2)[nH]c(=O)c1C,-5,x,x,0,-2,x,x
CCCC(CNC(C)=O)(C1=CCCCC1)c1ccccc1 (configuration not stated),6,0,x,-2,-1,0,x
COc1ccc(C(C)=O)cc1Cn1c(C)c(C(=O)NC2CC2)sc1=O,-2,x,x,-2,-1,0,x
CCN(CC)S(=O)(=O)c1ccc(N2CCCC2)c(NC(=O)Cc2ccc(OC)cc2)c1,-4,-1,-3,-1,-2,-1,x
Cc1cc(C)n2nc(C(=O)Nc3cccnc3)nc2n1,10,0,13*,-2,-1,0,-1
O=C(NCCN1C(=O)S/C(=C/c2cccnc2)C1=O)C1=NN(c2ccccc2)C(=O)CC1,0,0,x,2,-1,3,x
CN1CCn2cnc(C(=O)N[C@@H](Cc3ccccc3)C(=O)OC(C)(C)C)c2C1=O,2,3,x,-1,-1,-2,x
O=C(CSC1=NCCN1)C1COc2ccccc2O1 (configuration not stated),-2,1,12*,0,-2,0,1
O=C(CCS(=O)(=O)c1ccccc1)Nc1ccc(N2CCOCC2)cc1,-4,1,11*,0,-2,1,-2
CCOC(=O)C(C)Sc1nc2c(c(=O)[nH]c(=O)n2C)n1C/C=C(/C)Cl (configuration not stated),-1,0,12*,0,-1,0,-3
COc1cc(-c2nc3ccccn3c2/N=C/c2ccccc2)ccc1O,1,0,68*,0,-1,-1,1
Nc1ccccc1C(=O)N1O[C@@H]2C=C[C@H]1C2,3,-1,x,2,0,0,x
Fc1cccc(/C=N/Nc2nc3ccccc3[nH]2)c1,9,x,11*,1,-1,3,0
CCN(CC)CCNC(=O)COc1ccc(Cl)cc1Cl,-1,1,11*,-1,-1,0,0

# Bioassay records: PubChem BioAssay, The Scripps Research Institute Molecular Screening Center
